# Measurements: publication PMC5540273 (PLoS ONE, 2017)
# Experiments:
# Conditions in all cases: concentration: 1 μM, replicates: in singlicate; n = 1
# [1] = system: CSNK1G1
# [2] = system: CSNK1G2
# [3] = system: CSNK1G3
# [4] = system: CSNK2A1
# [5] = system: CSNK2A2
# [6] = system: T1, CTK
# T1 construct: gene MATK
# [7] = system: DAPK1
# [8] = system: DAPK2
# [9] = system: DAPK3
# [10] = system: T2, DCAMKL1
# T2 construct: gene DCLK1
# [11] = system: T3, DCAMKL2
# T3 construct: gene DCLK2
# [12] = system: T4, DCAMKL3
# T4 construct: gene DCLK3
# [13] = system: DDR1
# [14] = system: DDR2
# [15] = system: T5, DLK
# T5 construct: gene MAP3K12
# [16] = system: T6, DMPK2
# T6 construct: gene CDC42BPG
# [17] = system: DMPK
# [18] = system: T7, DRAK1
# T7 construct: gene STK17A
# [19] = system: T8, DRAK2
# T8 construct: gene STK17B
# [20] = system: DYRK1A
# 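Further: KINOMEscan kinase panel screen.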
smiles,measurement,setting,value
CC(=O)Nc1nc2cnc(Nc3cc(NC(=O)c4cccc(C5(C#N)CC5)c4Cl)ccc3C)nc2s1,%Inh,[1],0%
same,%Inh,[2],0%
same,%Inh,[3],0%
same,%Inh,[4],0%
same,%Inh,[5],0%
same,%Inh,[6],52%
same,%Inh,[7],0%
same,%Inh,[8],0%
same,%Inh,[9],0%
same,%Inh,[10],23%
same,%Inh,[11],0%
same,%Inh,[12],0%
same,%Inh,[13],100%
same,%Inh,[14],99.4%
same,%Inh,[15],0%
same,%Inh,[16],0%
same,%Inh,[17],0%
same,%Inh,[18],0%
same,%Inh,[19],10%
same,%Inh,[20],0%
Clc1ccc(-c2nn3ncccc3c2-c2ccnc(Nc3ccc4c(c3)OCCO4)n2)cc1 [GW829116],%Inh,[1],0%
same,%Inh,[2],42%
same,%Inh,[3],23%
same,%Inh,[4],0%
same,%Inh,[5],8%
same,%Inh,[6],36%
same,%Inh,[7],0%
same,%Inh,[8],0%
same,%Inh,[9],0%
same,%Inh,[10],7%
same,%Inh,[11],0%
same,%Inh,[12],0%
same,%Inh,[13],98.5%
same,%Inh,[14],95.9%
same,%Inh,[15],0%
same,%Inh,[16],92.9%
same,%Inh,[17],0%
same,%Inh,[18],0%
same,%Inh,[19],0%
same,%Inh,[20],0%
COc1cc(Nc2ncc3c(C)nc(-c4cc5ccccc5[nH]4)n3n2)cc(OC)c1OC [GW869516],%Inh,[1],21%
same,%Inh,[2],0%
same,%Inh,[3],29%
same,%Inh,[4],96.4%
same,%Inh,[5],99.7%
same,%Inh,[6],0%
same,%Inh,[7],0%
same,%Inh,[8],0%
same,%Inh,[9],11%
same,%Inh,[10],17%
same,%Inh,[11],0%
same,%Inh,[12],0%
same,%Inh,[13],52%
same,%Inh,[14],52%
same,%Inh,[15],22%
same,%Inh,[16],0%
same,%Inh,[17],0%
same,%Inh,[18],30%
same,%Inh,[19],10%
same,%Inh,[20],85%
O=c1[nH]cc(-c2ccc(N3CCOCC3)cc2)c2sc(-c3cn[nH]c3)cc12 [GSK2276055],%Inh,[1],43%
same,%Inh,[2],43%
same,%Inh,[3],63%
same,%Inh,[4],64%
same,%Inh,[5],79%
same,%Inh,[6],0%
same,%Inh,[7],37%
same,%Inh,[8],19%
same,%Inh,[9],23%
same,%Inh,[10],12%
same,%Inh,[11],0%
same,%Inh,[12],0%
same,%Inh,[13],3%
same,%Inh,[14],0%
same,%Inh,[15],0%
same,%Inh,[16],0%
same,%Inh,[17],0%
same,%Inh,[18],35%
same,%Inh,[19],11%
same,%Inh,[20],99.8%
COc1cccc(C(=O)Nc2cccc(Oc3ccc4nc(NC(=O)C5CC5)cn4n3)c2)c1,%Inh,[1],13%
same,%Inh,[2],0%
same,%Inh,[3],30%
same,%Inh,[4],0%
same,%Inh,[5],17%
same,%Inh,[6],0%
same,%Inh,[7],0%
same,%Inh,[8],4%
same,%Inh,[9],9%
same,%Inh,[10],20%
same,%Inh,[11],17%
same,%Inh,[12],49%
same,%Inh,[13],100%
same,%Inh,[14],99.7%
same,%Inh,[15],18%
same,%Inh,[16],27%
same,%Inh,[17],0%
same,%Inh,[18],0%
same,%Inh,[19],24%
same,%Inh,[20],0%
Nc1ncnc2c1nc(-c1ccccc1)n2-c1ccccc1 [SKF-97293],%Inh,[1],4%
same,%Inh,[2],14%
same,%Inh,[3],7%
same,%Inh,[4],0%
same,%Inh,[5],13%
same,%Inh,[6],42%
same,%Inh,[7],0%
same,%Inh,[8],0%
same,%Inh,[9],17%
same,%Inh,[10],0%
same,%Inh,[11],0%
same,%Inh,[12],3%
same,%Inh,[13],6%
same,%Inh,[14],41%
same,%Inh,[15],23%
same,%Inh,[16],0%
same,%Inh,[17],6%
same,%Inh,[18],0%
same,%Inh,[19],0%
same,%Inh,[20],6%
CN1CCN(Cc2cccc(-c3ccc4c(Nc5ccc(Oc6ccccc6)cc5)ccnc4c3)c2)CC1 [GW578342],%Inh,[1],18%
same,%Inh,[2],1%
same,%Inh,[3],2%
same,%Inh,[4],0%
same,%Inh,[5],0%
same,%Inh,[6],0%
same,%Inh,[7],100%
same,%Inh,[8],6%
same,%Inh,[9],25%
same,%Inh,[10],13%
same,%Inh,[11],1%
same,%Inh,[12],59%
same,%Inh,[13],9%
same,%Inh,[14],33%
same,%Inh,[15],41%
same,%Inh,[16],0%
same,%Inh,[17],0%
same,%Inh,[18],10%
same,%Inh,[19],0%
same,%Inh,[20],1%
O=C(Nc1cccc(-c2nn3ncccc3c2-c2ccnc(Nc3ccccc3)n2)c1)c1c(F)cccc1F [GSK198271],%Inh,[1],19%
same,%Inh,[2],0%
same,%Inh,[3],26%
same,%Inh,[4],8%
same,%Inh,[5],11%
same,%Inh,[6],27%
same,%Inh,[7],11%
same,%Inh,[8],0%
same,%Inh,[9],1%
same,%Inh,[10],18%
same,%Inh,[11],0%
same,%Inh,[12],20%
same,%Inh,[13],100%
same,%Inh,[14],91.8%
same,%Inh,[15],8%
same,%Inh,[16],99.8%
same,%Inh,[17],0%
same,%Inh,[18],0%
same,%Inh,[19],0%
same,%Inh,[20],18%
COc1cc(Nc2nccc(-c3c(-c4cccc(NC(=O)c5c(F)cccc5F)c4)nn4ncccc34)n2)cc(OC)c1OC [GSK327238],%Inh,[1],16%
same,%Inh,[2],0%
same,%Inh,[3],20%
same,%Inh,[4],0%
same,%Inh,[5],4%
same,%Inh,[6],14%
same,%Inh,[7],0%
same,%Inh,[8],0%
same,%Inh,[9],0%
same,%Inh,[10],12%
same,%Inh,[11],0%
same,%Inh,[12],43%
same,%Inh,[13],100%
same,%Inh,[14],95.2%
same,%Inh,[15],2%
same,%Inh,[16],100%
same,%Inh,[17],8%
same,%Inh,[18],0%
same,%Inh,[19],0%
same,%Inh,[20],23%
COc1ccc(CNC(=O)NC2CCN(c3ccnc(Nc4ccc(F)cc4)n3)CC2)cc1 [GSK1379788],%Inh,[1],0%
same,%Inh,[2],0%
same,%Inh,[3],19%
same,%Inh,[4],0%
same,%Inh,[5],0%
same,%Inh,[6],0%
same,%Inh,[7],0%
same,%Inh,[8],0%
same,%Inh,[9],0%
same,%Inh,[10],0%
same,%Inh,[11],0%
same,%Inh,[12],5%
same,%Inh,[13],0%
same,%Inh,[14],32%
same,%Inh,[15],34%
same,%Inh,[16],0%
same,%Inh,[17],0%
same,%Inh,[18],0%
same,%Inh,[19],0%
same,%Inh,[20],0%
CCc1ccc(-c2ccc3c(c2)-c2c(cnn2C)S(=O)(=O)N3C)cc1,%Inh,[1],0%
same,%Inh,[2],2%
same,%Inh,[3],0%
same,%Inh,[4],0%
same,%Inh,[5],10%
same,%Inh,[6],26%
same,%Inh,[7],1%
same,%Inh,[8],0%
same,%Inh,[9],5%
same,%Inh,[10],0%
same,%Inh,[11],0%
same,%Inh,[12],0%
same,%Inh,[13],0%
same,%Inh,[14],2%
same,%Inh,[15],0%
same,%Inh,[16],0%
same,%Inh,[17],0%
same,%Inh,[18],0%
same,%Inh,[19],0%
same,%Inh,[20],0%
COc1ccc(Nc2nccc(N3CCC(NC(=O)Nc4cccc(OC)c4)C3)n2)cc1 (stereo not shown) [GSK1379742],%Inh,[1],13%
same,%Inh,[2],0%
same,%Inh,[3],20%
same,%Inh,[4],6%
same,%Inh,[5],0%
same,%Inh,[6],0%
same,%Inh,[7],0%
same,%Inh,[8],0%
same,%Inh,[9],0%
same,%Inh,[10],0%
same,%Inh,[11],0%
same,%Inh,[12],13%
same,%Inh,[13],8%
same,%Inh,[14],24%
same,%Inh,[15],46%
same,%Inh,[16],0%
same,%Inh,[17],0%
same,%Inh,[18],8%
same,%Inh,[19],0%
same,%Inh,[20],4%
c1ccc(-c2n[nH]cc2Nc2ccnc3ccccc23)nc1 [GW694077],%Inh,[1],100%
same,%Inh,[2],1%
same,%Inh,[3],12%
same,%Inh,[4],54%
same,%Inh,[5],68%
same,%Inh,[6],0%
same,%Inh,[7],23%
same,%Inh,[8],60%
same,%Inh,[9],66%
same,%Inh,[10],23%
same,%Inh,[11],0%
same,%Inh,[12],12%
same,%Inh,[13],0%
same,%Inh,[14],10%
same,%Inh,[15],74%
same,%Inh,[16],0%
same,%Inh,[17],0%
same,%Inh,[18],99.4%
same,%Inh,[19],0%
same,%Inh,[20],99.9%
FC(F)(F)c1ccc(/C=C/c2cncnc2Nc2ccc3[nH]c(Cc4ccccc4)nc3c2)cc1 [GW709199],%Inh,[1],2%
same,%Inh,[2],0%
same,%Inh,[3],4%
same,%Inh,[4],0%
same,%Inh,[5],0%
same,%Inh,[6],0%
same,%Inh,[7],0%
same,%Inh,[8],0%
same,%Inh,[9],11%
same,%Inh,[10],9%
same,%Inh,[11],7%
same,%Inh,[12],21%
same,%Inh,[13],0%
same,%Inh,[14],36%
same,%Inh,[15],0%
same,%Inh,[16],0%
same,%Inh,[17],0%
same,%Inh,[18],0%
same,%Inh,[19],7%
same,%Inh,[20],0%
Cc1ccc(S(=O)(=O)Nc2ccc(Nc3nccc(Nc4cccc5[nH]ncc45)n3)cc2)cc1 [GSK581271],%Inh,[1],0%
same,%Inh,[2],0%
same,%Inh,[3],7%
same,%Inh,[4],0%
same,%Inh,[5],0%
same,%Inh,[6],0%
same,%Inh,[7],0%
same,%Inh,[8],0%
same,%Inh,[9],5%
same,%Inh,[10],12%
same,%Inh,[11],5%
same,%Inh,[12],21%
same,%Inh,[13],82%
same,%Inh,[14],36%
same,%Inh,[15],0%
same,%Inh,[16],0%
same,%Inh,[17],0%
same,%Inh,[18],61%
same,%Inh,[19],7%
same,%Inh,[20],16%
COc1cc(Nc2nccc(N3CCC(NC(=O)Nc4cccc(C(C)=O)c4)C3)n2)cc(OC)c1OC (stereo not shown) [GSK1379753],%Inh,[1],12%
same,%Inh,[2],0%
same,%Inh,[3],21%
same,%Inh,[4],13%
same,%Inh,[5],16%
same,%Inh,[6],0%
same,%Inh,[7],5%
same,%Inh,[8],0%
same,%Inh,[9],13%
same,%Inh,[10],20%
same,%Inh,[11],0%
same,%Inh,[12],0%
same,%Inh,[13],6%
same,%Inh,[14],8%
same,%Inh,[15],42%
same,%Inh,[16],25%
same,%Inh,[17],0%
same,%Inh,[18],0%
same,%Inh,[19],10%
same,%Inh,[20],14%
Cn1cc(-c2ccc3c(c2)CCN3C(=O)Cc2cccc(F)c2)c2c(N)ncnc21 [GSK2603358],%Inh,[1],28%
same,%Inh,[2],0%
same,%Inh,[3],38%
same,%Inh,[4],0%
same,%Inh,[5],0%
same,%Inh,[6],0%
same,%Inh,[7],0%
same,%Inh,[8],0%
same,%Inh,[9],12%
same,%Inh,[10],14%
same,%Inh,[11],0%
same,%Inh,[12],32%
same,%Inh,[13],69%
same,%Inh,[14],30%
same,%Inh,[15],22%
same,%Inh,[16],50%
same,%Inh,[17],0%
same,%Inh,[18],0%
same,%Inh,[19],0%
same,%Inh,[20],15%
